# Unmarked numbers belong to inactive results. No stated cut-off is given here; in the data, active means remaining activity below about 50%; inactive means the rest.
# Biological target: Phospholipase D2 (Homo sapiens) (UniProt O14939)
# Assay: PLD2 inhibitors in cells, cell-based, HEK293, single concentration (AID 602143);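 further: tested at 200 nM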
# Settings: HEK293 cellular PLD2 activity, percent of control; active compounds read low
# Chain of Phospholipase D2 (Homo sapiens) (O14939 whole entry, looked up): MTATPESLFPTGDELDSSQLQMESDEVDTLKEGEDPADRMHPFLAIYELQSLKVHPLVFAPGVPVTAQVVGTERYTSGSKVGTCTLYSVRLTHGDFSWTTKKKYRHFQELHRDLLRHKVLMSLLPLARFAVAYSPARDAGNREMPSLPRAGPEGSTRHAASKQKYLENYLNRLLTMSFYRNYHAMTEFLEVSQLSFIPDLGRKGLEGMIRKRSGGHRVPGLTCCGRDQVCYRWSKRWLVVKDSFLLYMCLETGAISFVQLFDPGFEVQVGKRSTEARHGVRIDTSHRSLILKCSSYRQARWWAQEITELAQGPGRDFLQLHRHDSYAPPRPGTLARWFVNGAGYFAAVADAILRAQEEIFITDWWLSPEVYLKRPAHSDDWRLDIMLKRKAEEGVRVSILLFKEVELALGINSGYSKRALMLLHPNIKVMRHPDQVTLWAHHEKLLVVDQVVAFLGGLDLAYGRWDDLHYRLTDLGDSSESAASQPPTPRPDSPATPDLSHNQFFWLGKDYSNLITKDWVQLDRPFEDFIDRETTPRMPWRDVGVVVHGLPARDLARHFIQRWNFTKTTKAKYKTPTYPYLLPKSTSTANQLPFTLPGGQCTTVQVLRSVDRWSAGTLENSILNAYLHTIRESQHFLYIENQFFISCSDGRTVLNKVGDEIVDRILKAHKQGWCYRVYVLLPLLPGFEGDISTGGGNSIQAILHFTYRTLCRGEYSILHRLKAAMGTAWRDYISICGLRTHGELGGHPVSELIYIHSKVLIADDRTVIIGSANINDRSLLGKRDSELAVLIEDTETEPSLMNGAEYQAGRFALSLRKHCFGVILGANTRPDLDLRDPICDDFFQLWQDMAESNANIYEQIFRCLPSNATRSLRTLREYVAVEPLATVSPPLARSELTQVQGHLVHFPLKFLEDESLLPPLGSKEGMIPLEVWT
# Chain of Phospholipase D2 (Homo sapiens) (O14939 whole entry, looked up): as above
row,SMILES,remaining activity [%]
1,O=c1[nH]c2ccccc2n1C1CCN(CCNS(=O)(=O)c2ccc(F)cc2)CC1,75.9
2,Cc1ccc(C(=O)N[C@@H](C)CN2CCC(n3c(=O)[nH]c4ccc(F)cc43)CC2)cc1,64
3,O=C(NCCN1CCC(n2c(=O)[nH]c3ccccc32)CC1)c1ccc2ccc3c4c2c1CC=C4CC=C3,79.2
4,O=c1[nH]c2ccccc2n1C1CCN(CCNS(=O)(=O)c2cccc(C(F)(F)F)c2)CC1,61.1
5,O=C(NCCN1CCC(n2c(=O)n(C(=O)c3ccc(Cl)cc3)c3ccccc32)CC1)c1ccc(Cl)cc1,64.5
6,O=c1[nH]c2ccccc2n1C1CCN(CCN2CCCC2)CC1,93.8
7,C[C@@H](CN1CCC2(C=Cc3ccccc32)CC1)NC(=O)c1cnc2ccccc2c1,77.4
8,CCCCS(=O)(=O)NCCN1CCC(n2c(=O)[nH]c3ccccc32)CC1,78.3
9,CC(C(=O)NCCN1CCN(c2ccncc2)CC1)(c1ccccc1)c1ccccc1,110
10,O=C1c2ccccc2C(=O)N1CCCNc1ccc2ccccc2c1,91.8
11,O=C(NCCN1CCC(C(=O)NCCCN2CCOCC2)CC1)c1ccc2ccccc2c1,125
12,O=C(NCCN1CCN(c2ccccn2)CC1)c1ccc(C(F)(F)F)cc1,117
13,Cc1ccccc1NC(=S)NCCN1CCC(n2c(=O)[nH]c3ccccc32)CC1,145
14,O=C(NCCN1CCC(n2c(=O)[nH]c3ccccc32)CC1)c1ccccc1-c1ccccc1,83.4
